From PubChem BioAssay (EPA / NIEHS)
Results filed as inconclusive are left out. Activity calls are given as the source filed them. The calls were made as follows, unless noted: active = hit-call score of the fitted dose curve at least 0.9, where 1 is the maximum; inconclusive = response in the unintended direction; inactive = score below 0.9.

Legend:
[1] = target: Cellular tumor antigen p53 (Homo sapiens) (UniProt P04637); assay: TOX21_p53_BLA_p3_ratio: Tox21 HCT-116 p53 Agonism Beta-lactamase Assay, Ratio, Phase 3 (AID 2283596)
Outline: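 Cells were seeded at 4000/well, rested 5 h at 37C, then dosed with DMSO compound solutions (217-fold dilution) for 16 h. CCF4-AM substrate was loaded for 2 h at room temperature, and the 460/530 nm emission ratio was fitted for gain of signal versus DMSO.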

[2] = TOX21_p53_BLA_p4_viability: Viability Assessment in the Tox21 HCT-116 p53 Agonism Beta-lactamase Assay, Phase 4 (AID 2283597);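 also: hits lower the luminescence signal meaning cytotoxicity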
Outline: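 4000 HCT116 cells per well; 5 h attachment; compounds from DMSO, 217-fold dilution; 16 h at 37C. Then CCF4-AM, 2 h RT, followed by CellTiter-Glo, 30 min RT, luminescence. Decrease = cytotoxicity.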

[3] = target: Cellular tumor antigen p53 (Homo sapiens) (UniProt P04637); assay: TOX21_p53_BLA_p5_ratio: Tox21 HCT-116 p53 Agonism Beta-lactamase Assay, Ratio, Phase 5 (AID 2283599)
Outline: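 HCT-116 p53-bla cells (4000/well) plated 5 h, dosed with compound (217-fold DMSO dilution) for 16 h at 37 C; CCF4-AM substrate 2 h at room temperature. Activity is the 460/530 nm emission ratio (405 nm excitation), fitted in gain-of-signal direction versus DMSO.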

[4] = TOX21_p53_BLA_p5_viability: Viability Assessment in the Tox21 HCT-116 p53 Agonism Beta-lactamase Assay, Phase 5 (AID 2283600)
Outline: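 Decreased CellTiter-Glo luminescence denotes lost viability. Exposure: 16 h at 37C, 5% CO2, with compounds from DMSO stocks diluted 217-fold in wells of 4000 cells.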

[5] = target: Cellular tumor antigen p53 (Homo sapiens) (UniProt P04637); assay: TOX21_p53_BLA_p4_ratio: Tox21 HCT-116 p53 Agonism Beta-lactamase Assay, Ratio, Phase 4 (AID 2283601)
Outline: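 HCT-116 p53 beta-lactamase reporter cells (4000/well) preincubated 5 h, then compound (217-fold dilution of DMSO stock) for 16 h at 37C. CCF4-AM substrate added 2 h at room temperature; 460/530 nm emission ratio fitted upward versus DMSO.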

[6] = Tanguay_ZF_120hpf_YSE_legacy: (Legacy) Oregon State University Tanguay Lab 120 Hour Post-fertilization zebrafish Assay for Yolk Sac Edema (AID 2283634);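 as to AC50: actives raise the incidence of yolk sac edema above the DMSO baseline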
Outline: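 Dechorionated Tropical 5D wild-type zebrafish embryos were exposed statically, one per well, from 6 to 120 hpf at 28C in 0.64% DMSO. Yolk sac edema was scored present/absent by brightfield at 120 hpf, and dead embryos were excluded.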

[7] = Tanguay_ZF_120hpf_AXIS_legacy: (Legacy) Oregon State University Tanguay Lab 120 Hour Post-fertilization zebrafish Assay for Body Axis Malformation (AID 2283635);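 as to AC50: potency for an increased fraction of larvae scored with body axis malformation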
Outline: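 Dechorionated wild-type Tropical 5D zebrafish embryos, one per well, statically exposed from 6 hpf to 120 hpf at 28C in 0.64% DMSO final. Body axis malformation scored present/absent by brightfield microscopy at 120 hpf; dead embryos excluded.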

[8] = Tanguay_ZF_120hpf_SNOU_legacy: (Legacy) Oregon State University Tanguay Lab 120 Hour Post-fertilization zebrafish Assay for Snout Malformation (AID 2283637)
Outline: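 Binary brightfield scoring of snout malformation at 120 hpf. Dechorionated 5D wild-type embryos, one per well, static exposure from 6 hpf at 28C, sealed and dark; final DMSO 0.64% (vol/vol), DMSO as baseline; 5uM trimethyltin chloride positive control.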

[9] = Tanguay_ZF_120hpf_JAW_legacy: (Legacy) Oregon State University Tanguay Lab 120 Hour Post-fertilization zebrafish Assay for Jaw Malformation (AID 2283638);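 as to AC50: active means more embryos with jaw malformation than DMSO controls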
Outline: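 Dechorionated Tropical 5D wild-type zebrafish embryos, one per well, exposed statically from 6 hpf to 120 hpf at 28C in 0.64% DMSO. Jaw malformation was scored by brightfield microscopy as present or absent. It was not scored in dead embryos.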

[10] = Tanguay_ZF_120hpf_OTIC_legacy: (Legacy) Oregon State University Tanguay Lab 120 Hour Post-fertilization zebrafish Assay for Otic Vesicle Malformation (AID 2283639)
Outline: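 Binary scoring of otic vesicle defects at 120 hpf in zebrafish (Tropical 5D) held under static exposure at 28C, sealed and shaded, with final DMSO 0.64%. Embryos dying by 24 or 120 hpf excluded; fitted positively against DMSO.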

[11] = Tanguay_ZF_120hpf_PE_legacy: (Legacy) Oregon State University Tanguay Lab 120 Hour Post-fertilization zebrafish Assay for Pericardial Edema (AID 2283640);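 as to AC50: potency for increased incidence of pericardial edema versus DMSO baseline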
Outline: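 Tropical 5D wild-type zebrafish embryos were statically exposed until 120 hpf at 28C, with 0.64% DMSO final. Pericardial edema was scored by brightfield as present or absent; endpoints were not scored in dead embryos.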

[12] = Tanguay_ZF_120hpf_SOMI_legacy: (Legacy) Oregon State University Tanguay Lab 120 Hour Post-fertilization zebrafish Assay for Somite Malformation (AID 2283647)
Outline: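 Dechorionated Tropical 5D wild-type zebrafish embryos, one per well from 6 hpf, statically exposed at 28C to 120 hpf in 0.64% DMSO; somite malformation scored present/absent by brightfield; trimethyltin 5 uM positive control; dead embryos not scored.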

[13] = Tanguay_ZF_120hpf_PIG_legacy: (Legacy) Oregon State University Tanguay Lab 120 Hour Post-fertilization zebrafish Assay for Pigmentation Malformation (AID 2283650)
Outline: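 Brightfield scoring of pigmentation malformation at 120 hpf, recorded as binary present/absent per larva. Exposure: dechorionated 5D wild-type embryos, one per well, static from 6 hpf at 28C, final DMSO 0.64% (vol/vol). Dead embryos not scored.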

[14] = Tanguay_ZF_120hpf_CIRC_legacy: (Legacy) Oregon State University Tanguay Lab 120 Hour Post-fertilization zebrafish Assay for Circulatory Malformation (AID 2283651)
Outline: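 Binary circulatory malformation call at 120 hpf by brightfield imaging of zebrafish larvae; chorion removed at 4 hpf, static exposure from 6 hpf in sealed dark plates at 28C, final DMSO 0.64%; non-mortality endpoints skipped if embryo died.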

[15] = Tanguay_ZF_120hpf_MORT_legacy: (Legacy) Oregon State University Tanguay Lab 120 Hour Post-fertilization zebrafish Assay for Mortality (AID 2283633)
Outline: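 Dechorionated Tropical 5D wild-type zebrafish embryos, one per well from 6 hpf, static exposure in 0.64% DMSO at 28C until 120 hpf. Mortality scored as binary by brightfield microscopy at 24 and 120 hpf.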

[16] = Tanguay_ZF_120hpf_EYE_legacy: (Legacy) Oregon State University Tanguay Lab 120 Hour Post-fertilization zebrafish Assay for Eye Malformation (AID 2283636);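 also: binary presence or absence of eye malformation scored by brightfield in 120 hpf larvae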
Outline: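 5D wild-type embryos, pronase-dechorionated at 4 hpf; static exposure 6–120 hpf, 28C, dark; DMSO 0.64% final; 5uM trimethyltin chloride positive control. Binary eye-defect scoring at 120 hpf; dead embryos not scored.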

[17] = Tanguay_ZF_120hpf_PFIN_legacy: (Legacy) Oregon State University Tanguay Lab 120 Hour Post-fertilization zebrafish Assay for Pectoral Fin Malformation (AID 2283648);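 also: each larva judged yes or no for fin defect by brightfield with dead larvae skipped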
Outline: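 Binary pectoral fin malformation call at 120 hpf by brightfield microscopy; 5D wild-type zebrafish, chorion removed at 4 hpf, one embryo per well from 6 hpf, static exposure at 28C; DMSO (0.64% final) as baseline.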

[18] = Tanguay_ZF_120hpf_CFIN_legacy: (Legacy) Oregon State University Tanguay Lab 120 Hour Post-fertilization zebrafish Assay for Caudal Fin Malformation (AID 2283649)
Outline: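 Dechorionated Tropical 5D wild-type embryos, one per well from 6 hpf, static exposure to 120 hpf at 28C in 0.64% DMSO. Caudal fin malformation scored by brightfield as present/absent; not scored in dead embryos.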

[19] = Tanguay_ZF_120hpf_BRAI_legacy: (Legacy) Oregon State University Tanguay Lab 120 Hour Post-fertilization zebrafish Assay for Brain Malformation (AID 2283641)
Outline: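 Tropical 5D wild-type zebrafish embryos exposed statically until 120 hpf at 28C, 0.64% DMSO final, sealed and dark. Brain malformation scored present/absent by brightfield at 120 hpf; dead embryos excluded. Trimethyltin chloride 5uM positive control.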

[20] = read-out: solute carrier (SLC22A6), SLC22A6 (gene 9356); assay: LTEA_HepaRG_SLC22A6: Life Technologies and Expression Analysis (LTEA) Assay for solute carrier (SLC22A6) using HepaRG (AID 2283653; active = hit-call score of the fitted dose curve at least 0.9, where 1 is the maximum; inactive = score below 0.9); conditions: mRNA level, 48 h; actives raise or lower the signal
Outline: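 Differentiated HepaRG cells exposed 48 h in serum-free induction medium to 8 half-log concentrations, top 100 uM, in 0.5% DMSO; SLC22A6 mRNA by Fluidigm qRT-PCR normalized to ACTB, GAPDH, POLR2A, fitted bidirectionally versus DMSO.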

Cellular tumor antigen p53 (Homo sapiens), sequence (P04637 whole entry, looked up): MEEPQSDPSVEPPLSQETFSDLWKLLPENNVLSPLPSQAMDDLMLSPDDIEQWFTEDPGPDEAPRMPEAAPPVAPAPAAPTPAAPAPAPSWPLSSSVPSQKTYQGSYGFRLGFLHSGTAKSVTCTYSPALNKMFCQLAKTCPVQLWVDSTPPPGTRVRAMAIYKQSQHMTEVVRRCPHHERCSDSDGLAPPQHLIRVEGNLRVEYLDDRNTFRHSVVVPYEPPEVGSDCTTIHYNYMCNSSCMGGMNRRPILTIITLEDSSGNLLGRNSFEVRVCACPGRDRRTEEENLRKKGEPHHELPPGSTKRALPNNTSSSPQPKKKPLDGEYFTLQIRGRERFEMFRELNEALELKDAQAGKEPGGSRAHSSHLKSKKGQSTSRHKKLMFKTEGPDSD

Question: What does the source list for CCOCCOC(C)=O?
Answer: outcome [1]: inactive; outcome [2]: inactive; outcome [3]: inactive; outcome [4]: inactive; outcome [5]: inactive; outcome [6]: inactive; outcome [7]: inactive; outcome [8]: inactive; outcome [9]: inactive; outcome [10]: inactive; outcome [11]: inactive; outcome [12]: inactive; outcome [13]: inactive; outcome [14]: inactive

Question: Which outcome [15] does the source give for CCC(C)(CC)c1cc(NC(=O)c2c(OC)cccc2OC)on1 here?
Answer: inactive

Question: And the outcome [6]?
Answer: inactive

Question: What about the outcome [7] of the same compound?
Answer: inactive

Question: And the outcome [16]?
Answer: inactive

Question: What about the outcome [8] of the same compound?
Answer: inactive

Question: And the outcome [9]?
Answer: inactive

Question: And the outcome [10]?
Answer: inactive

Question: And the outcome [11]?
Answer: inactive

Question: What about the outcome [12] of the same compound?
Answer: inactive

Question: What about the outcome [17] of the same compound?
Answer: inactive

Question: With O=C(O)C(F)(F)C(F)(F)C(F)(F)C(F)(F)C(F)(F)F as the compound, how does the outcome [1] read?
Answer: inactive

Question: And the outcome [3]?
Answer: inactive

Question: And the outcome [5]?
Answer: inactive

Question: And the outcome [15]?
Answer: inactive

Question: What about the outcome [6] of the same compound?
Answer: inactive

Question: And the outcome [7]?
Answer: inactive

Question: And the outcome [16]?
Answer: inactive

Question: And the outcome [8]?
Answer: inactive

Question: And the outcome [9]?
Answer: inactive

Question: And the outcome [10]?
Answer: inactive

Question: What about the outcome [11] of the same compound?
Answer: inactive

Question: And the outcome [17]?
Answer: inactive

Question: What about the outcome [13] of the same compound?
Answer: inactive

Question: And the outcome [14]?
Answer: inactive

Question: With CCNc1nc(NC(C)C)nc(SC)n1 as the compound, how does the outcome [15] read?
Answer: inactive

Question: What about the outcome [6] of the same compound?
Answer: inactive

Question: And the outcome [7]?
Answer: inactive

Question: What about the outcome [16] of the same compound?
Answer: inactive

Question: And the outcome [8]?
Answer: inactive

Question: What about the outcome [9] of the same compound?
Answer: inactive

Question: What about the outcome [10] of the same compound?
Answer: inactive

Question: And the outcome [11]?
Answer: inactive

Question: And the outcome [12]?
Answer: inactive

Question: And the outcome [13]?
Answer: inactive

Question: And the outcome [14]?
Answer: inactive

Question: What does the source list for CCSC(=O)N(CC)C1CCCCC1?
Answer: outcome [15]: inactive; outcome [6]: inactive; outcome [7]: inactive; outcome [8]: inactive; outcome [9]: inactive; outcome [10]: inactive; outcome [12]: inactive; outcome [18]: inactive; outcome [13]: inactive; outcome [14]: inactive

Question: For Cc1cc2c3c(c1)C(c1ccccc1)=N[C@@H](NC(=O)c1ccncc1)C(=O)N3CC2, which outcome [5] is on record?
Answer: inactive

Question: What about the outcome [15] of the same compound?
Answer: inactive

Question: And the outcome [6]?
Answer: inactive

Question: What about the outcome [7] of the same compound?
Answer: inactive

Question: What about the outcome [16] of the same compound?
Answer: inactive

Question: What about the outcome [8] of the same compound?
Answer: inactive

Question: And the outcome [9]?
Answer: inactive

Question: And the outcome [10]?
Answer: inactive

Question: And the outcome [11]?
Answer: inactive

Question: What about the outcome [12] of the same compound?
Answer: inactive

Question: And the outcome [17]?
Answer: inactive

Question: And the outcome [13]?
Answer: inactive

Question: With CN(C)c1nc(=O)n(C2CCCCC2)c(=O)n1C as the compound, how does the outcome [15] read?
Answer: inactive

Question: And the outcome [6]?
Answer: inactive

Question: And the outcome [7]?
Answer: inactive

Question: What about the outcome [16] of the same compound?
Answer: inactive

Question: And the outcome [8]?
Answer: inactive

Question: And the outcome [10]?
Answer: inactive

Question: What about the outcome [11] of the same compound?
Answer: inactive

Question: What about the outcome [19] of the same compound?
Answer: inactive

Question: And the outcome [14]?
Answer: inactive

Question: Which outcome [2] does the source give for CC#Cc1cc(C)nc(Nc2ccccc2)n1 here?
Answer: inactive

Question: What about the outcome [4] of the same compound?
Answer: inactive

Question: And the outcome [5]?
Answer: inactive

Question: And the outcome [15]?
Answer: inactive

Question: What about the outcome [6] of the same compound?
Answer: inactive

Question: And the outcome [16]?
Answer: inactive

Question: What about the outcome [8] of the same compound?
Answer: inactive

Question: And the outcome [9]?
Answer: inactive

Question: And the outcome [12]?
Answer: inactive

Question: What about the outcome [13] of the same compound?
Answer: inactive

Question: What about the outcome [14] of the same compound?
Answer: inactive

Question: With CC1=C2C[C@H]3[C@@H](CC=C4C[C@@H](O)CC[C@@]43C)[C@@H]2CC[C@]12O[C@@H]1C[C@H](C)CN[C@H]1[C@H]2C as the compound, how does the outcome [1] read?
Answer: inactive

Question: And the outcome [3]?
Answer: inactive

Question: What about the outcome [4] of the same compound?
Answer: inactive

Question: And the outcome [5]?
Answer: inactive

Question: What about the outcome [15] of the same compound?
Answer: inactive

Question: What about the AC50 [6] of the same compound?
Answer: 17.2 µM (active)

Question: And the AC50 [7]?
Answer: 0.33 µM (active)

Question: What about the outcome [16] of the same compound?
Answer: inactive

Question: What about the AC50 [8] of the same compound?
Answer: 21 µM (active)

Question: And the AC50 [9]?
Answer: 25.9 µM (active)

Question: And the outcome [10]?
Answer: inactive

Question: What about the AC50 [11] of the same compound?
Answer: 20.2 µM (active)

Question: What about the outcome [12] of the same compound?
Answer: inactive

Question: What about the AC50 [18] of the same compound?
Answer: 16.6 µM (active)

Question: And the AC50 [13]?
Answer: 20 µM (active)

Question: And the outcome [14]?
Answer: inactive

Question: And the outcome [20]?
Answer: inactive
